“And” between values parts separate entries of the source, which are not always exact repeats. Equal entries are not always repeated. Inconclusive results are not listed. The source holds several records for some structures; these can differ, active in one and inactive in another. The source made the active and inactive calls. Rule for the calls: active = hit-call score of the fitted dose curve at least 0.9, where 1 is the maximum; inconclusive = response in the unintended direction; inactive = score below 0.9.
Tests used:
[1] = read-out: sulfotransferase (SULT2A), SULT2A1 (gene 6822); assay: CLD_SULT2A_24hr: CellzDirect (CLD) Gene Expression Assay for sulfotransferase (SULT2A) at 24 hours (AID 2283694);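 for AC50: potency for increased SULT2A1 mRNA level as induction over DMSO baseline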
Summary of the method: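 Primary human hepatocytes from two donor preparations were dosed daily with fresh solutions, vehicle 0.2% DMSO. At 24 h, lysates went to quantitative nuclease protection (qNPA) with S1 digestion and chemiluminescent readout. Cytotoxicity was annotated from phase-contrast morphology.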

[2] = read-out: glucuronosyltransferase (UGT1A1), UGT1A1 (gene 54658); assay: CLD_UGT1A1_24hr: CellzDirect (CLD) Gene Expression Assay for glucuronosyltransferase (UGT1A1) at 24 hours (AID 2283696)
Summary of the method: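 Primary human hepatocytes from two donor preparations were dosed (0.2% DMSO vehicle) and harvested at 24 h; UGT1A1 mRNA induction was quantified by chemiluminescent qNPA, fitted as gain relative to DMSO.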

[3] = read-out: Cytochrome P450 3A4 (Homo sapiens) (UniProt P08684); assay: CLD_CYP3A4_48hr: CellzDirect (CLD) Gene Expression Assay for xenobiotic metabolism (CYP3A4) at 48 hours (AID 2283698)
Summary of the method: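 Primary human hepatocytes from two donor preparations dosed daily for two days with multiple chemical concentrations, 0.2% DMSO vehicle. CYP3A4 mRNA at 48 h by quantitative nuclease protection assay, chemiluminescence, positive fit versus DMSO; cytotoxicity flagged morphologically.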

[4] = read-out: Cytochrome P450 2B6 (Homo sapiens) (UniProt P20813); assay: CLD_CYP2B6_48hr: CellzDirect (CLD) Gene Expression Assay for xenobiotic metabolism (CYP2B6) at 48 hours (AID 2283699);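 note: actives raise transcript level above DMSO so potency reflects induction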
Summary of the method: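 Primary human hepatocytes dosed daily for two days over multiple concentrations, 0.2% DMSO vehicle; CYP2B6 mRNA quantified at 48 h by qNPA chemiluminescence. Induction fitted as gain of signal versus DMSO; cytotoxicity annotated by morphology.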

[5] = CLD_ACTIN_48hr: CellzDirect (CLD) Gene Expression Assay for Baseline Control (Actin) at 48 hours (AID 2283702)
Summary of the method: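 Primary human hepatocytes (two donor preparations) dosed daily for two days with ToxCast chemicals at multiple concentrations versus 0.2% DMSO vehicle; harvested at 48 h. Actin mRNA measured as a background control by quantitative nuclease protection assay with chemiluminescence.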

[6] = read-out: xenobiotic metabolism (CYP1A1), CYP1A1 (gene 1543); assay: CLD_CYP1A1_48hr: CellzDirect (CLD) Gene Expression Assay for xenobiotic metabolism (CYP1A1) at 48 hours (AID 2283705)
Summary of the method: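 Primary human hepatocytes from two donors dosed daily for two days at multiple concentrations, 0.2% DMSO vehicle; CYP1A1 mRNA induction at 48 h by qNPA chemiluminescence. Cytotoxicity noted by phase-contrast morphology.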

[7] = read-out: Glyceraldehyde-3-phosphate dehydrogenase (Homo sapiens) (UniProt P04406); assay: CLD_GAPDH_48hr: CellzDirect (CLD) Gene Expression Assay for Baseline Control (Glyceraldehyde 3-phosphate dehydrogenase) at 48 hours (AID 2283706);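 note: active means higher GAPDH mRNA than DMSO vehicle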
Summary of the method: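 Primary human hepatocytes dosed daily for two days with fresh chemical at multiple concentrations, 0.2% DMSO vehicle; GAPDH mRNA measured at 48 h by quantitative nuclease protection assay with chemiluminescence, fitted upward relative to DMSO as background control.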

[8] = read-out: xenobiotic metabolism (CYP1A2), CYP1A2 (gene 1544); assay: CLD_CYP1A2_48hr: CellzDirect (CLD) Gene Expression Assay for xenobiotic metabolism (CYP1A2) at 48 hours (AID 2283703)
Summary of the method: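 Primary human hepatocytes from two donor preparations were dosed daily for two days at multiple concentrations in 0.2% DMSO vehicle. CYP1A2 mRNA was measured at 48 hours by chemiluminescent quantitative nuclease protection assay, with gain of signal fitted versus DMSO and cytotoxicity annotated from morphology.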

[9] = read-out: organic anion transporter (SLCO1B1), SLCO1B1 (gene 10599); assay: CLD_SLCO1B1_48hr: CellzDirect (CLD) Gene Expression Assay for organic anion transporter (SLCO1B1) at 48 hours (AID 2283707)
Summary of the method: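 Primary human hepatocytes from two donor preparations dosed daily for two days with multiple concentrations, 0.2% DMSO vehicle. SLCO1B1 mRNA at 48 h by quantitative nuclease protection assay, chemiluminescence; gain-of-signal fitted versus DMSO.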

[10] = read-out: ABC Transporter (ABCB1), ABCB1 (gene 5243); assay: CLD_ABCB1_48hr: CellzDirect (CLD) Gene Expression Assay for ABC Transporter (ABCB1) at 48 hours (AID 2283695)
Summary of the method: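 Primary human hepatocytes from two donor preparations dosed daily on two consecutive days with 0.2% DMSO vehicle. Harvest at 48 h. ABCB1 mRNA quantified by qNPA with chemiluminescence and fitted for gain of signal versus DMSO.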

Measured: AC50

Cytochrome P450 3A4 (Homo sapiens), sequence (P08684 whole entry, looked up): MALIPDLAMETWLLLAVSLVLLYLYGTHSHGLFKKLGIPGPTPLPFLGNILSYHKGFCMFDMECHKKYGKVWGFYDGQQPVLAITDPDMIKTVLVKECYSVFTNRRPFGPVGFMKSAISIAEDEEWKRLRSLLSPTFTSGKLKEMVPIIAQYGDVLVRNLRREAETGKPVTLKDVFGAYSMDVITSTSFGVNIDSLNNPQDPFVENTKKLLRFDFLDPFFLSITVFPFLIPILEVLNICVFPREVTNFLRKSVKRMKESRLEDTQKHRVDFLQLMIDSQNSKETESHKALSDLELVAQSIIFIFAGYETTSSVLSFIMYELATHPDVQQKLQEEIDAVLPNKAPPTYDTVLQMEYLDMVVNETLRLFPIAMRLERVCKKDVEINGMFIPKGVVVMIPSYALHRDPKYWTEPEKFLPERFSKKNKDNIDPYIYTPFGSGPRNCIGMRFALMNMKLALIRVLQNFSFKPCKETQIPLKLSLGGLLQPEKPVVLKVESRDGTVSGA
Glyceraldehyde-3-phosphate dehydrogenase (Homo sapiens), sequence (P04406 whole entry, looked up): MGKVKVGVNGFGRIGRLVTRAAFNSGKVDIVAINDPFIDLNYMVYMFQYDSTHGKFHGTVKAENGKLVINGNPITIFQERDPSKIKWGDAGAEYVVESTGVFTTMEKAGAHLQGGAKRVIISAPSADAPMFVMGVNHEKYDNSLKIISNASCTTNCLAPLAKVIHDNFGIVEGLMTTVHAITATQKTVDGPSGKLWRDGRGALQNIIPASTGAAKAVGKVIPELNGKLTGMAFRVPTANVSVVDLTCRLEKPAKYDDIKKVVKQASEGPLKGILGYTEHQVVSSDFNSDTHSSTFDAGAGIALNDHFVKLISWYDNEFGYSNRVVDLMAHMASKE

N#Cc1nn(-c2c(Cl)cc(C(F)(F)F)cc2Cl)c(N)c1S(=O)C(F)(F)F (stereo not given)
inactive: [2] | [5] | [6] | [7]
active: [1] 2.43 µM | [3] 1.1 µM | [4] 1.9 µM

CCCCC(CC)COC(=O)c1ccccc1C(=O)OCC(CC)CCCC (stereo not given)
not listed: [8] | [9] | [10]
inactive: all other assays above

COc1nc(C)nc(NC(=O)NS(=O)(=O)c2ccccc2Cl)n1
not listed: [10]
inactive: all other assays above

COP(=S)(OC)Oc1nc(Cl)c(Cl)cc1Cl
active: [4] 7.69 µM
not listed: [5] | [8] | [10]
inactive: all other assays above

COC(=O)C(C)Oc1ccc(Oc2ccc(Cl)cc2Cl)cc1 (stereo not given)
inactive: [1] | [2] | [3] | [4] | [5] | [6] | [7] | [9]
active: [4] 20 µM

CCNc1nc(Cl)nc(NC(C)C)n1
active: [2] 6.52 µM | [3] 14.2 µM | [4] 3.97 µM | [6] 20 µM
inactive: [1] | [7] | [9]

CCCN(CCC)c1c([N+](=O)[O-])cc(S(N)(=O)=O)cc1[N+](=O)[O-]
active: [1] 20 µM | [3] 10 µM | [6] 28.9 µM
inactive: [2] | [9]

CCCCOC(=O)c1ccccc1C(=O)OCCCC
not listed: [8] | [10]
inactive: all other assays above

C#CCOS(=O)OC1CCCCC1Oc1ccc(C(C)(C)C)cc1 (stereo not given)
inactive: [1] | [2] | [6]
active: [3] 3.74 µM | [4] 2 µM

CC1COC(Cn2cncn2)(c2ccc(Oc3ccc(Cl)cc3)cc2Cl)O1 (stereo not given)
active: [6] 2 µM
not listed: [8] | [9] | [10]
inactive: all other assays above

CCOC(=O)CC(SP(=S)(OC)OC)C(=O)OCC (stereo not given)
inactive: [1] | [2] | [3] | [4] | [5] | [7]

CC(C)Oc1cc(-n2nc(C(C)(C)C)oc2=O)c(Cl)cc1Cl
active: [3] 1.9 µM | [4] 2.67 µM | [6] 4.01 µM
inactive: [1] | [2]

C=CCC1=C(C)[C@@H](OC(=O)[C@@H]2[C@@H](C=C(C)C)C2(C)C)CC1=O
inactive: [1]
active: [2] 20 µM | [4] 4.38 µM

CCOC(=O)C(Cl)Cc1cc(-n2nc(C)n(C(F)F)c2=O)c(F)cc1Cl (stereo not given)
active: [3] 4.77 µM | [4] 20 µM
inactive: [1] | [2] | [6]

COC(=O)c1ccccc1C(=O)OC
inactive: [1] | [2] | [3] | [4] | [9]

COc1nc(C)nc(NC(=O)NS(=O)(=O)c2ccccc2CCC(F)(F)F)n1
active: [3] 20 µM and 4.16 µM and 3.34 µM | [4] 2.5 µM and 990 nM and 836 nM
inactive: [1] | [2] | [5] | [6] | [9]

CCCC1COC(Cn2cncn2)(c2ccc(Cl)cc2Cl)O1 (stereo not given)
inactive: [1] | [2]
active: [3] 2.06 µM | [4] 1.89 µM | [6] 20 µM

OC(c1ccc(Cl)cc1)(c1cncnc1)c1ccccc1Cl (stereo not given)
inactive: [1] | [2] | [5] | [6]
active: [3] 0.443 µM | [4] 0.483 µM

CCOc1cc(Oc2ccc(C(F)(F)F)cc2Cl)ccc1[N+](=O)[O-]
active: [3] 5.16 µM | [4] 1.83 µM | [6] 1.01 µM
inactive: [1] | [2]

COC(=O)C=C(C)OP(=O)(OC)OC
inactive: [1] | [2] | [3] | [5] | [6]
active: [4] 0.0004 µM

CCOP(=S)(OCC)SCn1c(=O)oc2cc(Cl)ccc21
active: [3] 4.1 µM | [4] 1.06 µM | [6] 13.9 µM
inactive: [1] | [2]

Cc1ccc(-c2c(Cl)nc(C#N)n2S(=O)(=O)N(C)C)cc1
inactive: [1] | [10] | [2] | [5] | [7]
active: [6] 20 µM

COc1cnc(OC)n2nc(NS(=O)(=O)c3c(OCC(F)F)cccc3C(F)(F)F)nc12
active: [3] 20 µM
not listed: [7] | [8] | [10]
inactive: all other assays above

CC(C)(C)c1ccc(CSc2cnn(C(C)(C)C)c(=O)c2Cl)cc1
active: [1] 20 µM
not listed: [8] | [10]
inactive: all other assays above

CCNc1nc(Cl)nc(NCC)n1
inactive: [1] | [2] | [3] | [7] | [9]
active: [4] 6.18 µM | [6] 3.92 µM

CCCCNC(=O)OCC#CI
not listed: [9] | [10]
inactive: all other assays above

Cc1c(F)c(F)c(COC(=O)C2C(/C=C(\Cl)C(F)(F)F)C2(C)C)c(F)c1F (stereo not given)
inactive: [2] | [5]
active: [3] 20 µM | [4] 4.39 µM | [8] 4.46 µM | [6] 20 µM

CCc1nn(C)c(C(=O)NCc2ccc(C(C)(C)C)cc2)c1Cl
active: [1] 3.71 µM | [3] 20 µM | [4] 37.3 µM | [6] 8.98 µM

CCON=C(CC)C1=C(O)CC(c2c(C)cc(C)cc2C)CC1=O (stereo not given)
inactive: [1] | [2] | [4] | [5] | [7]

O=C(O)COc1nc(Cl)c(Cl)cc1Cl
inactive: [1] | [2] | [4] | [6] | [7]

COC(=O)N(OC)c1ccccc1COc1ccn(-c2ccc(Cl)cc2)n1
active: [6] 1.9 µM
inactive: [1] | [2] | [4] | [9]

CCCCNC(=O)n1c(NC(=O)OC)nc2ccccc21
active: [6] 33.1 µM
inactive: [2] | [7]

CO/C=C(/C(=O)OC)c1ccccc1Oc1cc(Oc2ccccc2C#N)ncn1
inactive: [1] | [2] | [5]
active: [4] 2.46 µM

N#Cc1cc(Br)c(O)c(Br)c1
inactive: [1] | [2] | [6] | [7]

O=C(O)c1nc(Cl)ccc1Cl
inactive: [1] | [3] | [9]
active: [4] 4.4 µM | [8] 7.28 µM | [6] 4.17 µM

N#CC(CCc1ccc(Cl)cc1)(Cn1cncn1)c1ccccc1 (stereo not given)
active: [3] 0.736 µM | [4] 0.434 µM | [8] 2.3 µM | [6] 2.53 µM
inactive: [1] | [5]

CN(C)C(=S)SSC(=S)N(C)C
inactive: [4] | [5] | [7]
active: [6] 29.7 µM

CC(C)C1(C)N=C(c2nc3ccccc3cc2C(=O)O)NC1=O (stereo not given)
inactive: [2] | [3] | [5] | [6]
active: [4] 0.000357 µM

CNC(=S)S
inactive: [1] | [5] | [6] | [7]

CC1=C(C(=O)Nc2ccccc2)SCCO1
inactive: [2] | [3]
active: [4] 20 µM | [6] 36.1 µM

C=CCC1=C(C)C(OC(=O)C2C(C=C(C)C)C2(C)C)CC1=O (stereo not given)
active: [4] 12.8 µM
inactive: [6]

CNC(=O)ON=CC(C)(C)SC
inactive: [2] | [3] | [4] | [5] | [7]

COc1ccc(C(c2ccc(OC)cc2)C(Cl)(Cl)Cl)cc1
active: [2] 20 µM | [4] 6.44 µM | [8] 8.31 µM | [6] 20 µM
inactive: [1]

CS/C(C)=N/OC(=O)N(C)SN(C)C(=O)O/N=C(\C)SC
inactive: [2] | [5] | [6] | [9]

Cc1cc(Cl)ccc1OCC(=O)O
inactive: [2] | [3] | [4] | [5] | [8]

Oc1ccccc1-c1ccccc1
inactive: [2] | [3] | [9]
active: [4] 8.64 µM

O=C(Nc1ccccc1)Nc1ccnc(Cl)c1
inactive: [2]
active: [4] 6.77 µM | [6] 10.8 µM

Fc1ccc(Oc2ccnc3cc(Cl)cc(Cl)c23)cc1
inactive: [2] | [3] | [4] | [6] | [9]

COP(N)(=O)SC (stereo not given)
inactive: [3] | [5] | [9]

C=CC1(C)OC(=O)N(c2cc(Cl)cc(Cl)c2)C1=O (stereo not given)
inactive: [1] | [2] | [4] | [6] | [7]

COc1nc(NC(C)C)nc(NC(C)C)n1
inactive: [10] | [2] | [9]
active: [3] 6.77 µM | [4] 5.98 µM | [8] 7.97 µM | [6] 4.52 µM

CON(C)C(=O)Nc1ccc(Cl)c(Cl)c1
active: [4] 1.31 µM | [6] 3.68 µM
inactive: [3]

CC(Oc1ccc(Cl)cc1Cl)C(=O)O (stereo not given)
inactive: [2] | [3] | [4] | [7]

Reference: PubChem BioAssay (EPA / NIEHS)
